Measurements as given in PubChem BioAssay (EPA / NIEHS).
Where “and” joins values, the source holds several entries; their conditions need not be identical. Equal values may be shown once. Where a structure was tested more than once in an assay, its records may differ in their call. Calls of active or inactive are those of the source. The calls were made as follows: active = hit-call score of the fitted dose curve at least 0.9, where 1 is the maximum; inactive = score below 0.9.

What was measured:
[1] = read-out: Intercellular Adhesion Molecule 1 (ICAM1), ICAM1 (gene 3383); experiment: BSK_KF3CT_ICAM1: BioMAP Diversity Plus: KF3CT Assay for Intercellular Adhesion Molecule 1 (ICAM1) Biomarker Activity (AID 2283067); conditions: primary human keratinocytes with fibroblasts; actives raise or lower the signal
How it was run: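 Dose the keratinocyte/fibroblast co-culture, wait 24 h, measure ICAM-1 by ELISA, then fit increases or decreases against DMSO. Cytotoxicity is checked in parallel cultures by SRB total-protein staining.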

[2] = read-out: Interferon-gamma inducible Protein 10 (IP10), CXCL10 (gene 3627); experiment: BSK_KF3CT_IP10: BioMAP Diversity Plus: KF3CT Assay for Interferon-gamma inducible Protein 10 (IP10) Biomarker Activity (AID 2283068); conditions: primary human keratinocytes with fibroblasts; actives raise or lower the signal
How it was run: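 Signal is secreted/surface IP-10 by ELISA in a human primary skin co-culture of keratinocytes and foreskin fibroblasts, taken 24 h post-dosing; DMSO served as negative control.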

[3] = BSK_KF3CT_SRB: Viability Assessment in the BioMAP Diversity Plus: KF3CT Assay (AID 2283069); conditions: primary human keratinocytes with fibroblasts;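 also: fitted for both signal gain and loss against DMSO baseline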
How it was run: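 Human primary keratinocyte plus foreskin fibroblast co-culture exposed to chemicals for 24 h. Total protein measured by 0.1% sulforhodamine B staining after 10% TCA fixation, read at 560 nm; bidirectional fitting versus DMSO baseline.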

[4] = read-out: TIMP metallopeptidase inhibitor 2 (TIMP2), TIMP2 (gene 7077); experiment: BSK_KF3CT_TIMP2: BioMAP Diversity Plus: KF3CT Assay for TIMP metallopeptidase inhibitor 2 (TIMP2) Biomarker Activity (AID 2283071); conditions: primary human keratinocytes with fibroblasts; actives raise or lower the signal
How it was run: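 Keratinocyte–fibroblast co-culture, 24 h exposure; TIMP-2 ELISA, DMSO-normalised bidirectional fit. Parallel SRB (0.1%, TCA-fixed, 560 nm) total-protein staining gauges cytotoxicity.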

[5] = read-out: C-C motif chemokine 2 (Homo sapiens) (UniProt P13500); experiment: BSK_KF3CT_MCP1: BioMAP Diversity Plus: KF3CT Assay for Monocyte Chemoattractant Protein 1 (MCP1/CCL2) Biomarker Activity (AID 2283073); conditions: primary human keratinocytes with fibroblasts; actives raise or lower the signal
How it was run: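 Keratinocytes and foreskin fibroblasts were co-cultured, dosed with chemical, and sampled 24 h later. MCP-1 was quantified by ELISA, and the endpoint was analyzed with bidirectional fitting using DMSO as negative control.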

[6] = read-out: urokinase plasminogen activator (uPA), PLAU (gene 5328); experiment: BSK_KF3CT_uPA: BioMAP Diversity Plus: KF3CT Assay for urokinase plasminogen activator (uPA) Biomarker Activity (AID 2283075); conditions: primary human keratinocytes with fibroblasts; actives raise or lower the signal
How it was run: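 Human keratinocyte plus foreskin fibroblast primary co-culture exposed to chemical for 24 h. uPA levels were quantified by ELISA, and activity was fitted bidirectionally against a DMSO negative-control baseline.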

[7] = read-out: CD40, CD40 (gene 958); experiment: BSK_LPS_CD40: BioMAP Diversity Plus: LPS Assay for CD40 Biomarker Activity (AID 2283076); conditions: primary human HUVEC with PBMC; actives raise or lower the signal
How it was run: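 CD40 signal, measured by ELISA, is fitted in both directions relative to DMSO vehicle. The system is an LPS-driven human vascular primary co-culture of endothelial cells and PBMC, sampled 24 h after compound addition.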

[8] = read-out: E-selectin (Homo sapiens) (UniProt P16581); experiment: BSK_LPS_Eselectin: BioMAP Diversity Plus: LPS Assay for Eselectin Biomarker Activity (AID 2283077); conditions: primary human HUVEC with PBMC; actives raise or lower the signal
How it was run: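 Signal of E-selectin, detected by ELISA, served as the endpoint; cells were umbilical vein endothelium with PBMC, read 24 h after treatment. DMSO defined baseline, and both increases and decreases were fitted.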

[9] = read-out: Interleukin-8 (IL8), CXCL8 (gene 3576); experiment: BSK_LPS_IL8: BioMAP Diversity Plus: LPS Assay for Interleukin-8 (IL8) Biomarker Activity (AID 2283078); conditions: primary human HUVEC with PBMC; actives raise or lower the signal
How it was run: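 Endothelial cells and PBMC from human donors are co-cultured, treated with chemicals and LPS, then assayed for IL-8 by ELISA after 24 h. Parallel SRB staining (0.1% SRB after 10% TCA fixation, 560 nm) flags cytotoxicity.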

[10] = BSK_LPS_SRB: Viability Assessment in the BioMAP Diversity Plus: LPS Assay (AID 2283079); conditions: primary human HUVEC with PBMC;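 also: total protein by sulforhodamine B absorbance as a cytotoxicity measure; measured one day after compound addition; fitted in both directions against DMSO so loss or gain of signal counts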
How it was run: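 Overt cytotoxicity was gauged by sulforhodamine B total-protein staining in a primary human vascular endothelial and mononuclear cell co-culture 24 h post-dosing. Activity was fitted in both directions relative to DMSO.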

Measured: AC50

Chain of E-selectin (Homo sapiens) (P16581 whole entry, looked up): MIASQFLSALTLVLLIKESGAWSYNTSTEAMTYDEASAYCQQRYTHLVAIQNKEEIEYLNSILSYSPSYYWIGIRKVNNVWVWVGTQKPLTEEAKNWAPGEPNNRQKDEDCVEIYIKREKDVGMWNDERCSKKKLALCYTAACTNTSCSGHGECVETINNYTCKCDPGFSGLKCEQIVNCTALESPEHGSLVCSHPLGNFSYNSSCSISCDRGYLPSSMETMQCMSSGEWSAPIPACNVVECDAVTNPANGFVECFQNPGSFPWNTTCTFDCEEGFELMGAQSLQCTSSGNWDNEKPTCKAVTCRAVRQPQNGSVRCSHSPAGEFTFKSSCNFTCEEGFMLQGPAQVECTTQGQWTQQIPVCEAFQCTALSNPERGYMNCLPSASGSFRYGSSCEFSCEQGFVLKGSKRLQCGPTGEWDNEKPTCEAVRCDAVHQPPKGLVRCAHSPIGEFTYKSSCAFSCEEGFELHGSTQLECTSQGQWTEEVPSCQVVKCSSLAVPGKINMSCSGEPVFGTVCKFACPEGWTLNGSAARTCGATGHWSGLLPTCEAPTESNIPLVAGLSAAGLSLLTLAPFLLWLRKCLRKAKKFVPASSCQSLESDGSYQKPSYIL

C#CC1(O)CC[C@H]2[C@@H]3CCC4=CCCC[C@@H]4[C@H]3CC[C@@]21C (stereo partly drawn)
active: [1] 13.6 µM | [2] 34 µM | [3] 30.6 µM | [4] 20 µM | [5] 30.9 µM | [6] 35.1 µM | [7] 20 µM | [8] 30.3 µM | [9] 35 µM | [10] 20 µM

CCOC(=O)c1ccccc1C(=C1C=C(Br)C(=O)C(Br)=C1)c1cc(Br)c(O)c(Br)c1
inactive: [3]
active: [1] 5.2 µM and 5.41 µM | [2] 3.9 µM and 3.58 µM | [3] 3.4 µM | [4] 3.46 µM and 3.44 µM | [5] 3.39 µM and 3.47 µM | [6] 3.6 µM and 3.63 µM | [7] 20.9 µM and 17.5 µM | [8] 21.2 µM and 21.8 µM | [9] 23 µM and 22.9 µM | [10] 20.6 µM and 23.2 µM

O=c1c2ccccc2oc2ccccc12
inactive: all assays above

CCO[Si](CCCN=C=O)(OCC)OCC
inactive: all assays above

C=CC(=O)OCC(Br)CBr (stereo not drawn)
inactive: [5]
active: [1] 25.2 µM | [2] 30 µM | [3] 33.8 µM | [4] 32 µM | [6] 34.1 µM | [7] 15.6 µM | [8] 20 µM | [9] 12.5 µM | [10] 31 µM

c1ccc(-c2ccccn2)nc1
inactive: all assays above

CCCCC(CC)COC(=O)c1ccccc1O (stereo not drawn)
active: [7] 18.6 µM
inactive: all other assays above

c1ccc2c(c1)ccc1ncccc12
active: [7] 20 µM | [10] 20 µM
inactive: all other assays above

CC(C)C(=O)C(C)C
inactive: all assays above

Nc1ccc(N)c(Cl)c1
inactive: [1] | [2] | [3] | [4] | [5] | [6] | [8] | [9]
active: [7] 3.22 µM and 2.55 µM | [8] 13.9 µM | [9] 7.92 µM | [10] 25.9 µM and 32.6 µM

C/C=C\C/C=C/CCCCCCCCOC(C)=O
active: [1] 24.6 µM | [2] 39.4 µM | [4] 20 µM | [5] 20 µM | [7] 20 µM | [8] 30.9 µM | [9] 34 µM
inactive: [3] | [6] | [10]

COc1ccc2nc(N)sc2c1
inactive: all assays above

C=CC=CC=CCCCCC
inactive: all assays above

COCc1c(C(C)C)nc(C(C)C)c(/C=C/[C@@H](O)C[C@@H](O)CC(=O)O)c1-c1ccc(F)cc1
active: [5] 0.071 µM | [10] 0.023 µM
inactive: all other assays above

N#[N+]c1ccc2c(S(=O)(=O)[O-])cccc2c1O
inactive: all assays above

CCOc1nc(F)cc2nc(S(=O)(=O)Nc3c(Cl)cccc3C(=O)OC)nn12
inactive: all assays above

C=CCOCC(O)CCl (stereo not drawn)
inactive: all assays above

CCCCC(CC)COCC1CO1 (stereo not drawn)
inactive: all assays above
